{"source": "PubChem BioAssay AID651610", "about": "(Broad Institute, 2012)", "test": "inhibitors of HIV-1 Env-driven cell-cell fusion, primary screen, HeLa-JRFL effector, CEM21 target cells, luciferase (AID 651610);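 further: 0% = plate neutral controls and 100% = maraviroc near 300 nM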", "conditions": "hits give high values", "note": "Several values for one entry are separate records, joined by “and”; a condition that tells them apart may be missing. Identical values can stand only once. About 3,900 (1.1%) of roughly 360,000 compounds were called active. Shown is part of a subset that was picked to be rich in actives. Unmarked numbers belong to inactive results.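 How the source made its calls: active means mean replicate inhibition score of at least 50 and every replicate individually at or above 50; inconclusive means only one of the two criteria met; inactive means mean below 50 and not all replicates reaching 50.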"}
{"molecule": "CC(=O)C1=C(C)N(Cc2ccc(Cl)cc2)C(=S)NC1c1ccc(F)cc1", "note": "(stereo not given)", "values": [{"measurement": "inhibition", "setting": "at 16.7 µM unless noted", "value": "62.3% [at 12.3 µM] (active)"}]}
{"molecule": "C[C@@H]1CCCCO[C@@H](CN(C)S(=O)(=O)c2cccs2)[C@@H](C)CN([C@H](C)CO)C(=O)c2cc(NC(=O)Nc3ccc4c(c3)OCO4)ccc2O1", "values": [{"measurement": "inhibition", "setting": "at 16.7 µM unless noted", "value": 4.87, "unit": "%"}]}
{"molecule": "COCC(=O)Nc1ccc2c(c1)C(=O)N(C)C[C@H](OC)[C@@H](C)CN(C(=O)Cc1cccnc1)[C@@H](C)CO2", "values": [{"measurement": "inhibition", "setting": "at 16.7 µM unless noted", "value": 0.828, "unit": "%"}]}
{"molecule": "CCc1ccc(N(CC)c2ncnc3nc[nH]c23)cc1", "values": [{"measurement": "inhibition", "setting": "at 16.7 µM unless noted", "value": "55.5% [at 12.3 µM] (active)"}]}
{"molecule": "S=c1c2[nH]cnc2ncn1CCSc1ncnc2nc[nH]c12", "values": [{"measurement": "inhibition", "setting": "at 16.7 µM unless noted", "value": "-6.63% [at 12.3 µM]"}]}
{"molecule": "CCC(=O)N1[C@H](C(=O)NCc2ccc(F)cc2)[C@@H](CO)[C@@H]2Cn3c(ccc(C4=CCCCC4)c3=O)[C@@H]21", "values": [{"measurement": "inhibition", "setting": "at 16.7 µM unless noted", "value": 22.3, "unit": "%"}]}
{"molecule": "C[C@@H]1CCCCO[C@@H](CN(C)Cc2ccncc2)[C@@H](C)CN([C@@H](C)CO)C(=O)c2cc(N(C)C)ccc2O1", "values": [{"measurement": "inhibition", "setting": "at 16.7 µM unless noted", "value": 12.4, "unit": "%"}]}
{"molecule": "O=C(O)CCCCCNc1ncnc2ccc(Br)cc12", "values": [{"measurement": "inhibition", "setting": "at 16.7 µM unless noted", "value": "26.9% [at 12.3 µM]"}]}
{"molecule": "C=CCNc1ncnc2ccc(Br)cc12", "values": [{"measurement": "inhibition", "setting": "at 12.3 µM", "value": "92.8% (active)"}, {"measurement": "inhibition", "setting": "at 16.7 µM", "value": "9.63% and 27.5%"}]}
{"molecule": "Brc1ccc2ncnc(NCc3cccnc3)c2c1", "values": [{"measurement": "inhibition", "setting": "at 16.7 µM unless noted", "value": "43.2% [at 12.3 µM]"}]}
{"molecule": "CN1CCN(C(=O)C[C@H]2C[C@H]3c4cc(NC(=O)Nc5ccccc5F)ccc4O[C@H]3[C@H](CO)O2)CC1", "values": [{"measurement": "inhibition", "setting": "at 16.7 µM unless noted", "value": -13.6, "unit": "%"}]}
{"molecule": "COc1ccccc1CNC(=O)C[C@@H]1C[C@@H]2c3cc(NC(=O)C4CCOCC4)ccc3O[C@@H]2[C@@H](CO)O1", "values": [{"measurement": "inhibition", "setting": "at 16.7 µM unless noted", "value": -2.64, "unit": "%"}]}
{"molecule": "Cn1c(CN2CCOCC2)nc2cc(NC(=O)c3ccc(Cl)cc3)ccc21", "values": [{"measurement": "inhibition", "setting": "at 16.7 µM unless noted", "value": "66.4% [at 12.3 µM] (active)"}]}
{"molecule": "O=C(Nc1ccc(CN2CCOCC2)cc1)c1cc(Cl)ccc1Cl", "values": [{"measurement": "inhibition", "setting": "at 16.7 µM unless noted", "value": "-16% [at 12.3 µM]"}]}
{"molecule": "CCOC(=O)N1CCN(Cc2nc3cc(NC(C)=O)ccc3n2C)CC1", "values": [{"measurement": "inhibition", "setting": "at 16.7 µM unless noted", "value": "9.8% [at 12.3 µM]"}]}
{"molecule": "CNC[C@@H]1Oc2cc(-c3ccccc3OC)ccc2S(=O)(=O)N([C@@H](C)CO)C[C@H]1C", "values": [{"measurement": "inhibition", "setting": "at 16.7 µM unless noted", "value": -40.9, "unit": "%"}]}
{"molecule": "CCCNC(=O)N(C)C[C@H]1Oc2cc(-c3ccncc3)ccc2S(=O)(=O)N([C@H](C)CO)C[C@H]1C", "values": [{"measurement": "inhibition", "setting": "at 16.7 µM unless noted", "value": -10.2, "unit": "%"}]}
{"molecule": "CC(=O)c1c(C)[nH]c(C(=O)OCC(=O)Nc2c(C)cccc2C)c1C", "values": [{"measurement": "inhibition", "setting": "at 16.7 µM unless noted", "value": "76.4% [at 12.3 µM] (active)"}]}
{"molecule": "CC(=O)c1c(C)[nH]c(C(=O)OCC(=O)NCCC(C)C)c1C", "values": [{"measurement": "inhibition", "setting": "at 16.7 µM unless noted", "value": "38.2% [at 12.3 µM]"}]}
{"molecule": "CC(=O)c1c(C)[nH]c(C(=O)OCC(=O)Nc2cc(S(=O)(=O)N3CCCCC3)ccc2C)c1C", "values": [{"measurement": "inhibition", "setting": "at 16.7 µM unless noted", "value": "0.591% [at 12.3 µM]"}]}
{"molecule": "CO[C@@H]1CN(C)C(=O)c2cc(NS(=O)(=O)c3ccccc3C)ccc2OC[C@@H](C)N(S(C)(=O)=O)C[C@@H]1C", "values": [{"measurement": "inhibition", "setting": "at 16.7 µM unless noted", "value": 23.9, "unit": "%"}]}
{"molecule": "C[C@@H]1CN([C@@H](C)CO)C(=O)c2cc(-c3ccccc3F)cnc2O[C@@H]1CN(C)Cc1cccc(F)c1", "values": [{"measurement": "inhibition", "setting": "at 16.7 µM unless noted", "value": 6.32, "unit": "%"}]}
{"molecule": "CC1CCCC(C)N1C(=O)CN1CCN(c2nc(-c3ccc(F)cc3)cs2)CC1", "note": "(stereo not given)", "values": [{"measurement": "inhibition", "setting": "at 16.7 µM unless noted", "value": "57.8% [at 12.3 µM] (active)"}]}
{"molecule": "O=C(COC(=O)C1CCCO1)Nc1nc(-c2ccc(F)cc2)cs1", "note": "(stereo not given)", "values": [{"measurement": "inhibition", "setting": "at 16.7 µM unless noted", "value": "-32.6% [at 12.3 µM]"}]}
{"molecule": "Cc1cccc(C)c1NC(=O)CN1CCN(c2ccc(F)cc2)CC1", "values": [{"measurement": "inhibition", "setting": "at 16.7 µM unless noted", "value": "-17.6% [at 12.3 µM]"}]}
{"molecule": "C[C@@H]1CN([C@@H](C)CO)S(=O)(=O)c2ccc(C#Cc3ccccc3F)cc2O[C@H]1CN(C)C(=O)c1ccc2c(c1)OCO2", "values": [{"measurement": "inhibition", "setting": "at 16.7 µM unless noted", "value": 48.7, "unit": "%"}]}
{"molecule": "CCC(=O)N(C)C[C@@H]1Oc2cc(C#Cc3cccnc3)ccc2S(=O)(=O)N([C@H](C)CO)C[C@@H]1C", "values": [{"measurement": "inhibition", "setting": "at 16.7 µM unless noted", "value": 19.7, "unit": "%"}]}
{"molecule": "CNC(=O)C[C@@H]1CC[C@@H]2[C@H](COc3ccc(NC(=O)c4cccs4)cc3C(=O)N2C)O1", "values": [{"measurement": "inhibition", "setting": "at 16.7 µM unless noted", "value": 0.696, "unit": "%"}]}
{"molecule": "CCOC(=O)C(Cc1ccc(N)cc1)N1C(=O)c2ccccc2C1=O", "note": "(stereo not given)", "values": [{"measurement": "inhibition", "setting": "at 16.7 µM unless noted", "value": "6.82% [at 12.3 µM]"}]}
{"molecule": "CO[C@H]1CN(C)C(=O)c2cc(NS(=O)(=O)c3ccccc3)ccc2OC[C@H](C)N(C)C[C@@H]1C", "values": [{"measurement": "inhibition", "setting": "at 16.7 µM unless noted", "value": 5.07, "unit": "%"}]}
{"molecule": "CCOC(=O)C1=C(c2ccc(OC)cc2)C(=O)c2ccccc2C1=O", "values": [{"measurement": "inhibition", "setting": "at 16.7 µM unless noted", "value": "74.3% [at 12.3 µM] (active)"}]}
{"molecule": "CC(=O)N[C@H]1CC[C@H](CCNC(=O)C2CC2)O[C@H]1CO", "values": [{"measurement": "inhibition", "setting": "at 16.7 µM unless noted", "value": -15.4, "unit": "%"}]}
{"molecule": "CNC[C@H]1Oc2cc(-c3cccnc3)ccc2S(=O)(=O)N([C@@H](C)CO)C[C@H]1C", "values": [{"measurement": "inhibition", "setting": "at 16.7 µM unless noted", "value": -16.2, "unit": "%"}]}
{"molecule": "CCOC(=O)C(Cc1ccccc1)NC(=O)CCC(=O)c1ccc(OC)cc1", "note": "(stereo not given)", "values": [{"measurement": "inhibition", "setting": "at 16.7 µM unless noted", "value": "4.22% [at 12.3 µM]"}]}
